Reference: PubChem BioAssay
The source made the active and inactive calls.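 The calls were made as follows: active = normalized viability below 100% at a tested concentration; inactive = the rest.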

experiment: drug combination growth inhibition, ovarian cancer – cell-based, oncology-focused library, rucaparib conditional, profiling panel (AID 1508598); settings: patient-derived ovarian cancer cells, CellTiter-Glo viability, 144 h; at 0.313 µM; OCI-P5x cells; without rucaparib; hits give low values

SMILES	viability
CNC(=O)c1ccc(N2C(=S)N(c3ccc(C#N)c(C(F)(F)F)c3)C(=O)C2(C)C)cc1F	94.4% (active)
Cn1cncc1[C@@](N)(c1ccc(Cl)cc1)c1ccc2c(c1)c(-c1cccc(Cl)c1)cc(=O)n2C	66.7% (active)
O=C(O)c1ccc2c(c1)nc(Nc1cccc(Cl)c1)c1ccncc12	107% (inactive)
CC(C)C[C@H](NC(=O)CNC(=O)c1cc(Cl)ccc1Cl)B(O)O	4.33% (active)
CC1(C)CCC(c2ccc(Cl)cc2)=C(CN2CCN(c3ccc(C(=O)NS(=O)(=O)c4ccc(N[C@H](CCN5CCOCC5)CSc5ccccc5)c(S(=O)(=O)C(F)(F)F)c4)cc3)CC2)C1	92.1% (active)
C#Cc1cccc(Nc2ncnc3cc(OCCOC)c(OCCO)cc23)c1	100% (inactive)
CC(C)CC(=O)Nc1n[nH]c2c1CN(C(=O)C1CCN(C)CC1)C2(C)C	96% (active)
C=CCn1c(=O)c2cnc(Nc3ccc(N4CCN(C)CC4)cc3)nc2n1-c1cccc(C(C)(C)O)n1	59.9% (active)
O=C(O)[C@H](Cc1c[nH]c2ccccc12)N1C(=O)c2ccccc2C1=O	54.2% (active)
O=C(NC1CCNCC1)c1[nH]ncc1NC(=O)c1c(Cl)cccc1Cl	78.2% (active)
CC(C)C[C@H](NC(=O)CNC(=O)c1cc(Cl)ccc1Cl)B1OC(=O)CC(CC(=O)O)(C(=O)O)O1 (some centres not stated)	3.86% (active)

same assay, conditions: patient-derived ovarian cancer cells, CellTiter-Glo viability, 144 h; at 1.25 µM; OCI-C5x cells; with rucaparib 10 µM; hits give low values; 100% = cells with rucaparib alone

SMILES	viability
CNC(=O)c1ccc(N2C(=S)N(c3ccc(C#N)c(C(F)(F)F)c3)C(=O)C2(C)C)cc1F	117% (inactive)
Cn1cncc1[C@@](N)(c1ccc(Cl)cc1)c1ccc2c(c1)c(-c1cccc(Cl)c1)cc(=O)n2C	101% (inactive)
O=C(O)c1ccc2c(c1)nc(Nc1cccc(Cl)c1)c1ccncc12	68.3% (active)
CC(C)C[C@H](NC(=O)CNC(=O)c1cc(Cl)ccc1Cl)B(O)O	7.48% (active)
CC1(C)CCC(c2ccc(Cl)cc2)=C(CN2CCN(c3ccc(C(=O)NS(=O)(=O)c4ccc(N[C@H](CCN5CCOCC5)CSc5ccccc5)c(S(=O)(=O)C(F)(F)F)c4)cc3)CC2)C1	10.8% (active)
C#Cc1cccc(Nc2ncnc3cc(OCCOC)c(OCCO)cc23)c1	78.3% (active)
CC(C)CC(=O)Nc1n[nH]c2c1CN(C(=O)C1CCN(C)CC1)C2(C)C	109% (inactive)
C=CCn1c(=O)c2cnc(Nc3ccc(N4CCN(C)CC4)cc3)nc2n1-c1cccc(C(C)(C)O)n1	54.7% (active)
O=C(O)[C@H](Cc1c[nH]c2ccccc12)N1C(=O)c2ccccc2C1=O	110% (inactive)
O=C(NC1CCNCC1)c1[nH]ncc1NC(=O)c1c(Cl)cccc1Cl	10.3% (active)
CC(C)C[C@H](NC(=O)CNC(=O)c1cc(Cl)ccc1Cl)B1OC(=O)CC(CC(=O)O)(C(=O)O)O1 (some centres not stated)	6.01% (active)
